# Source: publication PMC7862700, “An all-to-all approach to the identification of sequence-specific readers for epigenetic DNA modifications on cytosine”
# What was measured:
# Test in all cases: DAPPL (digital affinity profiling via proximity ligation, sequencing); 10 mM Tris-HCl pH 7.5, 50 mM NaCl, 1 mM DTT, 4% glycerol, room temperature, 30 min; GST-TFs on glutathione beads, 16-mer random dsDNA library, 0.1% formaldehyde crosslink after washing; high values mean tight binding
# FEV = target: T1, FEV (Homo sapiens, UniProt Q99581 1-238); details: protein: recombinant; tags: N-terminal GST; dsDNA, one strand shown
# T1 sequence: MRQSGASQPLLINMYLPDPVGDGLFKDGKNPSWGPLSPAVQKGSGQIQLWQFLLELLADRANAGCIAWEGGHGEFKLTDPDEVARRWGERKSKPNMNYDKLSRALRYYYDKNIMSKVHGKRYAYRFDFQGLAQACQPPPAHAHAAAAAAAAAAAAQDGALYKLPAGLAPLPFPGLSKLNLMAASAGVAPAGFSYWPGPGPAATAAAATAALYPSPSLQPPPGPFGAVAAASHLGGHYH
# In short: (§1)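 The binding signal reported is, for every hexamer, its read frequency for a factor over its read frequency for the tag-only sample. Reads came from pools of yeast-expressed, GST-fused human transcription factors on glutathione beads, barcoded with DNA and mixed with that sample, which were incubated with 200 nmole of a random double-stranded 16-mer DNA library in Tris/NaCl/DTT/glycerol buffer at room temperature for 30 min. After washing, the pools were crosslinked with 0.1% formaldehyde, proximity-ligated with BsaI/T4 ligase for 1 h at 37 °C, PCR-amplified and sequenced on an Illumina NextSeq500.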
# ETV5 = ETV5 (Homo sapiens, UniProt P41161 1-510); details: protein: recombinant; tags: N-terminal GST; dsDNA, one strand shown
# Sequence of ETV5 (P41161 whole entry): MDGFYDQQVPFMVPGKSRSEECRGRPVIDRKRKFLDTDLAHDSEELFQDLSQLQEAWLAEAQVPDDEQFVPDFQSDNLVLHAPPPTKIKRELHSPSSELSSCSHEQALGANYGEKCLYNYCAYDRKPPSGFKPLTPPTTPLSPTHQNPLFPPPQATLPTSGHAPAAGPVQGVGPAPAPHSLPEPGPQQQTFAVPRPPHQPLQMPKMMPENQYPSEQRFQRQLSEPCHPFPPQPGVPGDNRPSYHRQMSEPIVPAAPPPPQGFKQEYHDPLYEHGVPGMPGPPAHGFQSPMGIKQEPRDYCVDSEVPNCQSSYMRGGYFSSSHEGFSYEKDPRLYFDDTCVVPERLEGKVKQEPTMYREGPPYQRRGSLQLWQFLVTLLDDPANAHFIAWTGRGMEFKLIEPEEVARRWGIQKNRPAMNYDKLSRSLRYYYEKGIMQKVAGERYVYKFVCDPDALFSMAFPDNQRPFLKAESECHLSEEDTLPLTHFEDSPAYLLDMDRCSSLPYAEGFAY
# In short: as §1
# HSF1 = HSF1 (Homo sapiens, UniProt Q00613 1-529); details: protein: recombinant; tags: N-terminal GST; chain copies: 3; dsDNA, one strand shown
# Sequence of HSF1 (Q00613 whole entry): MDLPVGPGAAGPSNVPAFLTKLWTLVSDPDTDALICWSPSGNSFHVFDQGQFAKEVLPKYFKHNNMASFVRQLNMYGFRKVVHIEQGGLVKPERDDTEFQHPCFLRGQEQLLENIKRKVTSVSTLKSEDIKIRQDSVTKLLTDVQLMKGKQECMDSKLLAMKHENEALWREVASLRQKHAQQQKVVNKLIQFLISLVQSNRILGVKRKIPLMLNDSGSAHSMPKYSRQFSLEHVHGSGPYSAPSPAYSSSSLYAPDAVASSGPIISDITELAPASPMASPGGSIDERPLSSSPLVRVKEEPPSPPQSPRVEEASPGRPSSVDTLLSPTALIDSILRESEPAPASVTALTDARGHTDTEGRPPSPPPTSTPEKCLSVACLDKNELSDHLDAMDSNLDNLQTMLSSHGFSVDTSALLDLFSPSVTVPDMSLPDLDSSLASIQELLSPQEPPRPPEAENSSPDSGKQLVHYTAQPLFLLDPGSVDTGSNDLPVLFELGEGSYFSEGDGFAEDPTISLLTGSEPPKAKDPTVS
# In short: as §1
# SPIC = target: T2, SPIC (Homo sapiens, UniProt Q8N5J4 1-248); details: protein: recombinant; tags: N-terminal GST; dsDNA, one strand shown
# T2 sequence: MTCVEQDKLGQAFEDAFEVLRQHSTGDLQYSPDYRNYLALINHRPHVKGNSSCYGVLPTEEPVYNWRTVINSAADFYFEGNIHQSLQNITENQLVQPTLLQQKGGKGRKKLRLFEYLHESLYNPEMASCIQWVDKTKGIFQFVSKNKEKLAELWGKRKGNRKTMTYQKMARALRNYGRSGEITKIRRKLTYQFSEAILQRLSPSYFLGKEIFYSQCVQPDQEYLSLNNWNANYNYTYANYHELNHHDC
# In short: as §1
# ELF4 = ELF4 (Homo sapiens, UniProt Q99607 1-663); details: protein: recombinant; tags: N-terminal GST; dsDNA, one strand shown
# Sequence of ELF4 (Q99607 whole entry): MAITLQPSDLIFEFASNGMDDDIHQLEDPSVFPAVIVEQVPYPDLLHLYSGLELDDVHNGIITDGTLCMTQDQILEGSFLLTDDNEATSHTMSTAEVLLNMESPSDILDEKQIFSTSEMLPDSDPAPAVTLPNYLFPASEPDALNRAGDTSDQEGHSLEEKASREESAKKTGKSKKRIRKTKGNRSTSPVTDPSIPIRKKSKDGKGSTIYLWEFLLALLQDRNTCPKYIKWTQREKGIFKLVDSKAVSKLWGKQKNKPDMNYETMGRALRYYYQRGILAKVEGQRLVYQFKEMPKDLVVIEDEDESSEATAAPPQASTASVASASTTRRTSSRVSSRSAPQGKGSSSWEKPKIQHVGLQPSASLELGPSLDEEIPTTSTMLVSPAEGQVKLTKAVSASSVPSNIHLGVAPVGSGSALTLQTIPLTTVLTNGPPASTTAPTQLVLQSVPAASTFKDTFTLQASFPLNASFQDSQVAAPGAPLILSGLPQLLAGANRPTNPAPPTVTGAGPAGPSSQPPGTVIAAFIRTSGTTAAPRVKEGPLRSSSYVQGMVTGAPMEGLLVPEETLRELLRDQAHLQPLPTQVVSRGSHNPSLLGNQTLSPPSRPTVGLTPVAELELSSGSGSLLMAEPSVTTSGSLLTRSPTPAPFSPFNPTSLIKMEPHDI
# In short: as §1
# ELK4 = target: T3, ELK4 (Homo sapiens, UniProt P28324-2 1-405); details: protein: recombinant; tags: N-terminal GST; dsDNA, one strand shown
# T3 sequence: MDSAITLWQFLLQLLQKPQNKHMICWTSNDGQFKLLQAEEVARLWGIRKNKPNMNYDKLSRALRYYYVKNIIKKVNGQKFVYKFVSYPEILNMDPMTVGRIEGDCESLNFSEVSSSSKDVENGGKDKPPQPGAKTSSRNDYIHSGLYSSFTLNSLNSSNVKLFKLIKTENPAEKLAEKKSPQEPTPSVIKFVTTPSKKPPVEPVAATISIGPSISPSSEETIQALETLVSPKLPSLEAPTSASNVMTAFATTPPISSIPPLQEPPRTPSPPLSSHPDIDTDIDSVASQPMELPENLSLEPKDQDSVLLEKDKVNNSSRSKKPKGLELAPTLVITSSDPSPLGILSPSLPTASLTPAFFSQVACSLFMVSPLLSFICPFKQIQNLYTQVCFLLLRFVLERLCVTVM
# In short: as §1
# ETV2 = target: T4, ETV2 (Homo sapiens, UniProt O00321 1-342); details: protein: recombinant; tags: N-terminal GST; dsDNA, one strand shown
# T4 sequence: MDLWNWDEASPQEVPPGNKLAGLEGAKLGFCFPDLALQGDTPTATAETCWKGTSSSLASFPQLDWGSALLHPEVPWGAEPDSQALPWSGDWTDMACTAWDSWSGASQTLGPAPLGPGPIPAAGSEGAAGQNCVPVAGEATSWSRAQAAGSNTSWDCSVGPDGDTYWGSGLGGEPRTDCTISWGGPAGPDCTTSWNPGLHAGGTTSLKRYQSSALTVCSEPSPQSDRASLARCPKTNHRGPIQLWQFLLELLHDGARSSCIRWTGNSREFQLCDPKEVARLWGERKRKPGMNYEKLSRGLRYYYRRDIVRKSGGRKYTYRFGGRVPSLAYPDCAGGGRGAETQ
# In short: as §1
# ELF3 = target: T5, ELF3 (Homo sapiens, UniProt P78545 1-371); details: protein: recombinant; tags: N-terminal GST; dsDNA, one strand shown
# T5 sequence: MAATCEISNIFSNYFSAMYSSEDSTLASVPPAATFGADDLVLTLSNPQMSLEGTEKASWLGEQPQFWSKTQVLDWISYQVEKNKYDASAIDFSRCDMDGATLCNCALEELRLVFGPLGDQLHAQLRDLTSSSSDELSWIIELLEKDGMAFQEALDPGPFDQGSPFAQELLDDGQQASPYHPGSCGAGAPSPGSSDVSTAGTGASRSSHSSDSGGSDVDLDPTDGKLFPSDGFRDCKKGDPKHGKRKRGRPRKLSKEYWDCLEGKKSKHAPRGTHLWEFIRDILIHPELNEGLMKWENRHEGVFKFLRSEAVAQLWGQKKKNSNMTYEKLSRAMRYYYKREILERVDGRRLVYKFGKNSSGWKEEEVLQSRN
# In short: as §1
# CRX = CRX (Homo sapiens, UniProt O43186 1-299); details: protein: recombinant; tags: N-terminal GST; dsDNA, one strand shown
# Sequence of CRX (O43186 whole entry): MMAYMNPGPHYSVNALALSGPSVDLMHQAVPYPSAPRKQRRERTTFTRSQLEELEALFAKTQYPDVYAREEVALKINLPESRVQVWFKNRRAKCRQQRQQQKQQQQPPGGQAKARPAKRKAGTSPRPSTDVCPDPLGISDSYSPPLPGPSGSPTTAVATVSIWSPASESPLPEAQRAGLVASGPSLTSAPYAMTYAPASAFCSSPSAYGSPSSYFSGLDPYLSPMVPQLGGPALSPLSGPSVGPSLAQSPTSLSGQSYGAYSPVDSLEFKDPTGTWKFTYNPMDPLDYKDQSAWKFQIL
# In short: as §1
# ETV1 = ETV1 (Homo sapiens, UniProt P50549 1-477); details: protein: recombinant; tags: N-terminal GST; dsDNA, one strand shown
# Sequence of ETV1 (P50549 whole entry): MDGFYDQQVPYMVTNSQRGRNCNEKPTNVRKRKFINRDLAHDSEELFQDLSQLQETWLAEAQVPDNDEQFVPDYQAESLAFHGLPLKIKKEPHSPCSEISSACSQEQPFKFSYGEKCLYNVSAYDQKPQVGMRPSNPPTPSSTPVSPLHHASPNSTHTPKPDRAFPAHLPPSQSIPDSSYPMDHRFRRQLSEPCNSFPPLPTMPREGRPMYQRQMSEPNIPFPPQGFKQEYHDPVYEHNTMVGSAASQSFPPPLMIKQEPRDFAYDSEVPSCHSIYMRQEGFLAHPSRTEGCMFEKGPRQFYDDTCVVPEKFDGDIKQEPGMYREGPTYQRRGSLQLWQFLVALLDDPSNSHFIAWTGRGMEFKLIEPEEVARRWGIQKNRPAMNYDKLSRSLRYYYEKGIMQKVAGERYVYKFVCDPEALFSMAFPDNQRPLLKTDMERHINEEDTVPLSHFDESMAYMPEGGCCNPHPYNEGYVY
# In short: as §1
# ERF = target: T6, ERF (Homo sapiens, UniProt P50548 1-548); details: protein: recombinant; tags: N-terminal GST; dsDNA, one strand shown
# T6 sequence: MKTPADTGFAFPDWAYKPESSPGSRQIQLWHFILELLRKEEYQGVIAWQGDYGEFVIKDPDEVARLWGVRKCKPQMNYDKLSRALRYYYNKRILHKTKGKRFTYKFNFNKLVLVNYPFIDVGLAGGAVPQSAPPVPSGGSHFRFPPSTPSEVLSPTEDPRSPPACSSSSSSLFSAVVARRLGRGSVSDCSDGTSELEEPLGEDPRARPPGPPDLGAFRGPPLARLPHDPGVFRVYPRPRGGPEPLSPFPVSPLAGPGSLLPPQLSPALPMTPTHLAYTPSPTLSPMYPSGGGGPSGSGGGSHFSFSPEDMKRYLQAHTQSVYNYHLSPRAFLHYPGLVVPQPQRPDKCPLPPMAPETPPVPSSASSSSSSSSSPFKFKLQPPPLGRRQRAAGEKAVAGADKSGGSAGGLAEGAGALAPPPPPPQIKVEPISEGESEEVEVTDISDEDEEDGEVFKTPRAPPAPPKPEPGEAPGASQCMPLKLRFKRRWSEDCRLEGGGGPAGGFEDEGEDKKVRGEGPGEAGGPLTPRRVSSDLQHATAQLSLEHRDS
# In short: as §1
# ETV3L = target: T7, ETV3L (Homo sapiens, UniProt Q6ZN32 1-361); details: protein: recombinant; tags: N-terminal GST; dsDNA, one strand shown
# T7 sequence: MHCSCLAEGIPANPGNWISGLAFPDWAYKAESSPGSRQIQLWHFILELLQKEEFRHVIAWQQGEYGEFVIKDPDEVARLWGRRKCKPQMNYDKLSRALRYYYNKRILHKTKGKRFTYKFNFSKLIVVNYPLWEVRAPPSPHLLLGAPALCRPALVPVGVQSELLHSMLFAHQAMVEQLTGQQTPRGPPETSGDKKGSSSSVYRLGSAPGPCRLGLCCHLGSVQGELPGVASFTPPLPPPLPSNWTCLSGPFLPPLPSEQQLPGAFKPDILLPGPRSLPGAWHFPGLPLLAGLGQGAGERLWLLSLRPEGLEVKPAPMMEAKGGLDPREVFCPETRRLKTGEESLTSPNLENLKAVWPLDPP
# In short: as §1
# ETS2 = target: T8, ETS2 (Homo sapiens, UniProt P15036 1-469); details: protein: recombinant; tags: N-terminal GST; dsDNA, one strand shown
# T8 sequence: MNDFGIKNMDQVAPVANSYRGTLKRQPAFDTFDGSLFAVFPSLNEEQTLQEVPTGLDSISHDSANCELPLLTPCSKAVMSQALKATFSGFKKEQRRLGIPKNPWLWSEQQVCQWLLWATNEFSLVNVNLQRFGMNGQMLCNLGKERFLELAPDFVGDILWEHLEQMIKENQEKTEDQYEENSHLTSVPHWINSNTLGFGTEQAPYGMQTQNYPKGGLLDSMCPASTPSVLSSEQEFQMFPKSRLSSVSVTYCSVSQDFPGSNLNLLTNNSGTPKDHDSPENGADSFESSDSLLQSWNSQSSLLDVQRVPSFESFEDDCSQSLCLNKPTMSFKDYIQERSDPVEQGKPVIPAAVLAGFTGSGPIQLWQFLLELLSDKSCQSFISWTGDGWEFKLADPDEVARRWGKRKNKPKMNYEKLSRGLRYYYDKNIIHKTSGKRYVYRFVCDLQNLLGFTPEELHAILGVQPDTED
# In short: as §1
# SPDEF = target: T9, SPDEF (Homo sapiens, UniProt O95238 1-335); details: protein: recombinant; tags: N-terminal GST; dsDNA, one strand shown
# T9 sequence: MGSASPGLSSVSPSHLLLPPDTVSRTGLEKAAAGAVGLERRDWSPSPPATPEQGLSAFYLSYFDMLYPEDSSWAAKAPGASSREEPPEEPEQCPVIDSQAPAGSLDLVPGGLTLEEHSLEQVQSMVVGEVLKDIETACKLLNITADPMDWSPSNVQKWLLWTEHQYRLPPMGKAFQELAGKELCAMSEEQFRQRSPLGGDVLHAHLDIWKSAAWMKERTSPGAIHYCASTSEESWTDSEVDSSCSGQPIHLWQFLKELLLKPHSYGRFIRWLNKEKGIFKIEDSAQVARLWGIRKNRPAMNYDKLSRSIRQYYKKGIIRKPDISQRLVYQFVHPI
# In short: as §1
# ETV7 = target: T10, ETV7 (Homo sapiens, UniProt Q9Y603 1-341); details: protein: recombinant; tags: N-terminal GST; dsDNA, one strand shown
# T10 sequence: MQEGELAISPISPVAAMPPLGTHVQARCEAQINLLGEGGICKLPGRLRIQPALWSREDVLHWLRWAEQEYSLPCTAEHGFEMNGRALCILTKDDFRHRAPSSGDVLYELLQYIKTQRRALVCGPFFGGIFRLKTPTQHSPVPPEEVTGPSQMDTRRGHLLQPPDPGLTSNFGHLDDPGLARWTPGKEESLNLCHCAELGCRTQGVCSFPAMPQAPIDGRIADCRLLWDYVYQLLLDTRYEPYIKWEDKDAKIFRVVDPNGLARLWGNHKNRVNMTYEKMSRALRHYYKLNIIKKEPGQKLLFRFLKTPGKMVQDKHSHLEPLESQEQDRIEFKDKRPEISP
# In short: as §1
# ELF5 = target: T11, ELF5 (Homo sapiens, UniProt Q9UKW6-2 1-255); details: protein: recombinant; tags: N-terminal GST; dsDNA, one strand shown
# T11 sequence: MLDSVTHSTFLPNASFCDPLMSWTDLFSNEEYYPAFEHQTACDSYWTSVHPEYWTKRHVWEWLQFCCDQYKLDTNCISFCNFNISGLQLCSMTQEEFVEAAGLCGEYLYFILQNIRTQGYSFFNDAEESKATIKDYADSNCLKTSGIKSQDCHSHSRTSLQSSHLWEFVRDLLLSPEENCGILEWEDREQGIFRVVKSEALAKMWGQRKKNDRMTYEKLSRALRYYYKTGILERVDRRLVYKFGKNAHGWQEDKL
# In short: as §1
# ETV3 = target: T12, ETV3 (Homo sapiens, UniProt P41162-2 1-143); details: protein: recombinant; tags: N-terminal GST; dsDNA, one strand shown
# T12 sequence: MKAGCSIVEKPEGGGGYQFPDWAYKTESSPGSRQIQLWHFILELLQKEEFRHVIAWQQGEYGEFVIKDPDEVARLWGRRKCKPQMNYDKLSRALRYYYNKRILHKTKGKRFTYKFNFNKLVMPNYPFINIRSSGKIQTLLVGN
# In short: as §1
# ETV6 = ETV6 (Homo sapiens, UniProt P41212 1-452); details: protein: recombinant; tags: N-terminal GST; dsDNA, one strand shown
# Sequence of ETV6 (P41212 whole entry): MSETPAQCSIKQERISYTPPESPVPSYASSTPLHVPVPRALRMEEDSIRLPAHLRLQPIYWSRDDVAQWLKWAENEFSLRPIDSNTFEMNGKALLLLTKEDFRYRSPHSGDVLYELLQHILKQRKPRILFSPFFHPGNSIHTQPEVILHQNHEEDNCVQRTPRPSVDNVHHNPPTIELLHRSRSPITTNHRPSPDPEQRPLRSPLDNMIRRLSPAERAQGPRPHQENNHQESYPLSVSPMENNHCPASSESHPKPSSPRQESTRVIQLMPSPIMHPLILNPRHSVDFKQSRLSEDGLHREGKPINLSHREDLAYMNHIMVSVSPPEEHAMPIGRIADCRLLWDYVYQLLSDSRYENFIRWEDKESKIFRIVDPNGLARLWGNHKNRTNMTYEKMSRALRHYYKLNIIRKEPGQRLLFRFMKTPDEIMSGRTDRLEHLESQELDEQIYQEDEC
# In short: as §1
sequence,measurement,setting,value
TATCCA,binding signal,FEV,"1.29 fold enrichment (6-mer frequency, TF over GST control)"
same,binding signal,ETV5,"1.27 fold enrichment (6-mer frequency, TF over GST control)"
same,binding signal,HSF1,"1.49 fold enrichment (6-mer frequency, TF over GST control)"
same,binding signal,SPIC,"1.4 fold enrichment (6-mer frequency, TF over GST control)"
same,binding signal,ELF4,"1.29 fold enrichment (6-mer frequency, TF over GST control)"
same,binding signal,ELK4,"1.33 fold enrichment (6-mer frequency, TF over GST control)"
same,binding signal,ETV2,"1.37 fold enrichment (6-mer frequency, TF over GST control)"
same,binding signal,ELF3,"1.31 fold enrichment (6-mer frequency, TF over GST control)"
same,binding signal,CRX,"1.75 fold enrichment (6-mer frequency, TF over GST control)"
same,binding signal,ETV1,"1.27 fold enrichment (6-mer frequency, TF over GST control)"
same,binding signal,ERF,"1.27 fold enrichment (6-mer frequency, TF over GST control)"
same,binding signal,ETV3L,"1.28 fold enrichment (6-mer frequency, TF over GST control)"
same,binding signal,ETS2,"1.28 fold enrichment (6-mer frequency, TF over GST control)"
same,binding signal,SPDEF,"1.21 fold enrichment (6-mer frequency, TF over GST control)"
same,binding signal,ETV7,"1.34 fold enrichment (6-mer frequency, TF over GST control)"
same,binding signal,ELF5,"1.27 fold enrichment (6-mer frequency, TF over GST control)"
same,binding signal,ETV3,"1.23 fold enrichment (6-mer frequency, TF over GST control)"
same,binding signal,ETV6,"1.2 fold enrichment (6-mer frequency, TF over GST control)"
